# The whole screen tested about 310,000 compounds, of which about 14,000 (4.5%) showed an effect of 50% or more. Effects have a minus sign here. The sample as a whole holds a higher share of strong results than the screen did.
# Target: human ether-à-go-go-related gene (hERG) potassium channel (human, UniProt Q12809)
# Assay: primary screen, population patch clamp on CHO cells stably expressing hERG; higher = less effect of the substance
# 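Also: peak tail current of the secondary pulse compared with the same well before compound.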
# Sequence of human ether-à-go-go-related gene (hERG) potassium channel (Q12809 whole entry, looked up): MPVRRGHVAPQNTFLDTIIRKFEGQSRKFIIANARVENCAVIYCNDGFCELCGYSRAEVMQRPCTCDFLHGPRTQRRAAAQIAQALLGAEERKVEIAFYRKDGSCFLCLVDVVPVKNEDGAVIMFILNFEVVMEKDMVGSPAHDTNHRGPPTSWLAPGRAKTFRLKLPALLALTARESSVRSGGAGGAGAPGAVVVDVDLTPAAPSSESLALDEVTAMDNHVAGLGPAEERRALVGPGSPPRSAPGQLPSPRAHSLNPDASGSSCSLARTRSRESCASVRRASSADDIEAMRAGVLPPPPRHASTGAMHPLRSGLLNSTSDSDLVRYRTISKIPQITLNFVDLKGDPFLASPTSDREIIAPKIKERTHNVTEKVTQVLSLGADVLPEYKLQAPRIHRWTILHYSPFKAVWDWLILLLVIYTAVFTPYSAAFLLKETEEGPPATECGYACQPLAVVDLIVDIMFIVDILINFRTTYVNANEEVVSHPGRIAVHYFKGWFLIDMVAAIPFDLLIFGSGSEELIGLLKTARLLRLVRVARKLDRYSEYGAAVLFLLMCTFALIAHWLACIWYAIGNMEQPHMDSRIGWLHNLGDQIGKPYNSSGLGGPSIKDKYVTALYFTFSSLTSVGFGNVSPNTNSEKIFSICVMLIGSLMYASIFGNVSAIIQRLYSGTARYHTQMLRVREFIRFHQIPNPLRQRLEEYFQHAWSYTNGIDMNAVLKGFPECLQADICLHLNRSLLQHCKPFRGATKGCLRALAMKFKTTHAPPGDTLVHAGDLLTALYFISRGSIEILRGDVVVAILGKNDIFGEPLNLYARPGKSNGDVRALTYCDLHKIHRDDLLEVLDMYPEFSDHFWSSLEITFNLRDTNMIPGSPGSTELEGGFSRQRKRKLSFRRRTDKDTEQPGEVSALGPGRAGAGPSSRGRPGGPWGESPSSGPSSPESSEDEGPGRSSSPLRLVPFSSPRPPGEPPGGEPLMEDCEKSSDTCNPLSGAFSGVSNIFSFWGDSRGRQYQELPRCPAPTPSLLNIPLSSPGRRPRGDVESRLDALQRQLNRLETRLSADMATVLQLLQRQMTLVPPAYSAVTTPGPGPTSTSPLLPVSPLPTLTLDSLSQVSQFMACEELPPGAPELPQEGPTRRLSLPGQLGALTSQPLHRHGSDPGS
row,Compound,"hERG current change (%, negative = inhibition) at 10uM"
1,CCCc1nc2c([nH]1)c(=O)n(C)c(=O)n2C,15.8%
2,COC(=O)c1ccc(Oc2c(Cl)cccc2[N+](=O)[O-])cc1,3.65%
3,Cc1ccc(C)c(N(CC(=O)NC2CCCC2)S(=O)(=O)c2ccccc2)c1,19.9%
4,Cc1ccc(-c2nnc(SCC(=O)N/N=C/c3ccc(C)s3)n2-c2ccc(C)cc2)cc1,-17.4%
5,O=C(Nc1ccccc1Oc1cccnc1)C1CCCN(Cc2ccc(F)cc2)C1 (centres unmarked),-36.2%
6,Cc1ccc(NC(=O)c2cc(-c3ccccc3)n[nH]2)cc1,18.3%
7,CC(=O)N1CCN(C(=O)c2cc(C)nc3ccccc23)CC1,31.1%
8,CCCCN=C1SC(C(=O)Nc2sc3c(c2C(=O)OC)CCC3)C(N)=C1C(=O)N1CCOCC1 (centres unmarked),-1.11%
9,Cc1ccc2nc(CSc3nnc4ccccn34)cc(=O)n2c1,13.2%
10,COc1ccc(CCNC(=O)C2CCCN(c3ncnc4c3nc3n4CCCCC3)C2)c(OC)c1 (centres unmarked),-42.8%
11,CCOC(=O)c1c2n(c3c(NCc4ccccc4)ncnc13)CCCC2,-76.3%
12,O=C(COc1ccc(Br)cc1CNCCCN1CCOCC1)Nc1ccccc1,-47.8%
13,CO[C@@]1(NC(=O)C2SC(=C(C(N)=O)C(=O)O)S2)C(=O)N2C(C(=O)O)=C(CSc3nnnn3C)CS[C@@H]21 (some centres unmarked),13.6%
14,Cc1noc(NS(=O)(=O)c2ccc(NC(=O)c3ccc(N(C)C)cc3)cc2)c1C,12.2%
15,CCOC(=O)CN1CCC(c2cc(-c3ccc(Cl)cc3)n[nH]2)CC1,-12.5%
16,Cc1nn(-c2ccccc2)c2c1C(c1cccc([N+](=O)[O-])c1)N(c1ccccc1)C(=O)N2 (centres unmarked),11.1%
17,CN1CCN(C(=O)CCCOc2ccc(Cl)cc2Cl)CC1,-61.6%
18,CN(C)C(=O)c1ccccc1Sc1ccc(Cl)cc1Cl,-70.4%
19,O=C(CCNc1ccc(Cc2ccncc2)cc1)c1cccc([N+](=O)[O-])c1,11%
20,COC(=O)C1=C(C)OC(N)=C(C#N)C1c1cc(OC)c(OCC(N)=O)cc1Cl (centres unmarked),-10%
21,O=C1C=C(c2ccccc2)C(=O)N1Nc1ccccc1,-77.2%

row,Compound,"hERG current change (%, negative = inhibition) at 10uM"
1,S=C1NCCOCCOCCNC(=S)N2CCOCCOCCN1CCOCCOCC2,5.22%
2,O=C(NCC(c1cccs1)N1CCOCC1)c1cc(S(=O)(=O)N2CCOCC2)c(Cl)cc1Cl (centres unmarked),-9.54%
3,CCN(CC)CCNC(=O)CCc1c(C)nc2c(c(C)nn2-c2ccc(C)cc2)c1C,-55.4%
4,Cc1ccc(CN2CCc3[nH]c(=O)[nH]c(=O)c3C2)cc1,17.5%
5,Cc1ccc(C)c(OCc2nc3ccc(S(=O)(=O)Nc4c(C)n(C)n(-c5ccccc5)c4=O)cc3[nH]2)c1,7.31%
6,COc1cccc(N2CCN(S(=O)(=O)c3cccc4nsnc34)CC2)c1,-10.6%
7,O=C(CN1CCC(n2nnc3cc(C(F)(F)F)ccc32)CC1)N1CCc2ccccc21,-19.9%
8,CN(C(=O)c1cc([N+](=O)[O-])ccc1N1CCCC1)C1CCCCC1,1.07%
9,Cc1cc(-c2ccc(C)c(S(=O)(=O)NCCCN3CCN(c4ccccc4F)CC3)c2)on1,10.3%
10,O=C(NCc1ccc(Cl)cc1)c1cc2c(s1)CS(=O)(=O)C2,-15.1%
11,CCOC(=O)C1(Cc2ccc(OC)cc2)CCN(C(=O)C2=CCCC2)CC1,-33.8%
12,O=C(c1cccc(S(=O)(=O)N2CCOCC2)c1)N1CCN(c2ccccc2)CC1,-15.7%
13,COC(=O)c1cn(C)c2ccc(S(=O)(=O)N3CC(C)CC(C)C3)cc2c1=O (centres unmarked),-5.76%
14,CCCCCCCNC(=O)CN1N=C(c2ccc(C)cc2)CCC1=O,-67.8%
15,CCN1CCN(CC(=O)NC2CCCCC2)C(=O)C1=O,1.65%
16,CCc1nc2ccc(C(=O)NCCCN3CCN(c4ccc(F)cc4)CC3)cc2nc1CC,-66.4%
17,Cc1ccc(C(=O)Nc2cnc3ccccn3c2=O)cc1,-17.2%
18,O=C(N/N=C/c1ccncc1)c1cc(-c2ccc(Br)s2)[nH]n1,-12.4%
19,CC(C)Sc1cc(N2CCOCC2)nc(-c2ccccc2)n1,2.76%
20,Cc1nc2ccccc2nc1OCC(=O)Nc1cc(C(F)(F)F)ccc1N1CCOCC1,0.222%
21,COc1cc(NC(=S)N2CCN(S(=O)(=O)c3ccc(C)cc3)CC2)cc(OC)c1,-4.7%

row,Compound,"hERG current change (%, negative = inhibition) at 10uM"
1,COc1cccc(CNS(=O)(=O)c2cc(-c3cc(C)no3)ccc2C(C)C)c1,-7.33%
2,O=S(=O)(c1cccc2nonc12)N1CCN(c2cccc(Cl)c2)CC1,-4%
3,COc1ccc(-n2c(=O)[nH]cc(C(=O)N3CCc4ccccc43)c2=O)cc1,16.2%
4,Cc1nnc(NC(=O)CSc2nnc(CNC(=O)c3ccc(S(=O)(=O)N(C)C)cc3)o2)s1,22.6%
5,COc1cc(SC)ccc1C(=O)N1CCN(c2ccccc2)CC1,-17.2%
6,CCN(CC(=O)NC1CCS(=O)(=O)C1)C(=O)COc1ccccc1-c1ccccc1 (centres unmarked),11.7%
7,COc1ccc(C(C(=O)NC2CCCC2)N(C(=O)c2snc(-c3ccc(F)cc3)c2N)c2ccc(F)cc2)cc1 (centres unmarked),1.29%
8,CC1=CC(=O)c2c(O)ccc(O)c2C1=O,-42.6%
9,Cc1ccc(N(C(=O)CNC(=O)c2ccco2)C(C(=O)NC2CCCCC2)c2cccnc2)c(C)c1 (centres unmarked),-71.9%
10,CN(Cc1cccc2cnccc12)C(=O)CCc1nnc(CCc2ccccc2)o1,-44.7%
11,Cc1ccccc1OCC(O)CN1CCC(C)CC1.Cl (centres unmarked),-34.1%
12,Cc1c[nH]c2cccc(OCC(O)CNC(C)(C)C)c12.Cl (centres unmarked),-8.91%
13,CCn1cc(C(=O)NCCCN2CC(C)CC(C)C2)c(=O)c2cc(S(=O)(=O)N(C)C3CCCCC3)ccc21 (centres unmarked),-84.3%
14,O=C(CSc1ccccc1)N1CCN(c2ccccn2)CC1,-24.6%
15,COc1ccc(S(=O)(=O)N2CCN(Cc3cccc(F)c3)CC2)cc1,-3.34%
16,CCOc1ccc(C(C)(N)C(=O)O)cc1 (centres unmarked),-2.39%
17,CN(c1ccccc1)c1nc(N2CCCC2)nc(-n2ccnc2)n1,-19.5%
18,CCOC(=O)C1(Cc2ccc(Cl)cc2)CCN(C(=O)c2sc(C)nc2C)CC1,-52.9%
19,COCc1cc(OC(=O)N(C)C)nc2c1c(C)nn2C,-9.48%
20,COc1ccc(CN2CCC(Cc3ccccc3)CC2)c(C)c1C,-23%
21,Cc1c(CC(=O)N2CCN(C(=O)C3COc4ccccc4O3)CC2)c(=O)oc2cc(O)cc(O)c12 (centres unmarked),24.8%

row,Compound,"hERG current change (%, negative = inhibition) at 10uM"
1,COc1ccccc1CN1CCC(CNS(=O)(=O)c2cc(-c3cc(C)no3)ccc2C)CC1,-61.3%
2,O=C(c1cccc(S(=O)(=O)N2CCCCC2)c1)N1CCN(c2ccccc2)CC1,-73.1%
3,c1ccc(-c2cnc(-c3ccccc3)nc2)cc1,13.4%
4,CCCn1c(O)c(/C=C2\C=NN=C2c2ccccc2)sc1=S,7.93%
5,COc1ccc(CN(CCC(c2ccccc2)c2ccc(OC(C)C)cc2)C(=O)CCl)cc1OC (centres unmarked),-1.82%
6,COc1ccc(CNC(=O)CN2C(=O)CC(c3ccccc3)=Nc3ccccc32)cc1,-8.66%
7,Cc1ccc(C(=O)N2CCN(c3ccc(F)cc3)CC2)cc1S(=O)(=O)N1CCCCC1,-54%
8,Cc1c(Cl)cccc1-c1ccc(CNCc2ccccn2)o1.Cl,8.15%
9,CC(C)(C)OC(=O)N1CC(O)CC1C(=O)OCC(=O)c1ccc(Cl)cc1 (centres unmarked),-16.4%
10,O=C(Nc1ccc(F)cc1)c1ccc(S(=O)(=O)N2CCOCC2)o1,-13.1%
11,Brc1cccc(OCCN2CCCCC2)c1.O=C(O)C(=O)O,-21.3%
12,COc1ccc(C(=O)N2CCN(CCCc3ccccc3)CC2)cc1OC.O=C(O)C(=O)O,-73.3%
13,CC(C)C[C@H]1CN=C(Nc2ccccc2)N1CCc1ccc(F)cc1,-62.4%
14,O=C(NCCN1CCCC1=O)C1CCC(=O)N(CCc2ccc(Cl)cc2)C1 (centres unmarked),-4.65%
15,CCC(C)/C(C)=N/NC(=O)CSc1nc2ccccc2[nH]1 (centres unmarked),2.26%
16,O=C(c1ccc(F)cc1)N1CCCC(c2nc(-c3cccs3)no2)C1 (centres unmarked),-18.5%
17,Cc1ccc(S(=O)(=O)N(CC2CO2)c2cc(Cl)ccc2Cl)cc1 (centres unmarked),-6.93%
18,Cc1ccc2c(c1)C(C)CC(C)(C)N2C(=O)CN1CCN(C)CC1.O=C(O)C(=O)O (centres unmarked),-23.6%
19,CCSc1nnc2n(-c3ccc(OC)cc3)c(=O)c3c4c(sc3n12)CCCC4,-6.75%
20,O=c1[nH]c2ccccc2nc1CCc1ccccc1,35.5%
